Assay results from PubChem BioAssay (NCATS).
Inconclusive results are not listed. Values without a mark were called inactive. Calls of active or inactive are those of the source. Calls come from the whole dose curve; as a rule, active = well fitted cell-killing curve with a large enough effect; inconclusive = small, poorly fitted or top-dose-only effect, or effect the other way; inactive = no such curve, though single readings can be large or run the other way.

experiment: Quantitative highthroughput screen to assess conditional lethalithy of NOMO1 cells grown in Human Plasma-Like Medium with dialyzed fetal bovine serum (HPLM+ds) (AID 1963878); details: NOMO1 AML cells in HPLM+ds, CellTiter-Glo viability, 48 h; series mostly up to 45.8 µM; viability: at the top concentration; note: nearly all actives have a fitted effect of over 35% in size
Description: Assay Provider: Jason Cantor Ph.D.
Department of Biochemistry
University of Wisconsin-Madison, Madison, WI, USA
Chemical screening studies have identified drug sensitivities across hundreds of cancer cell lines but most putative therapeutics fail to translate. Discovery and development of drug candidates in models that more accurately reflect nutrient levels in human blood is a major challenge. Here we performed high-throughput screens in conventional versus Human Plasma-Like Medium (HPLM) to identify compounds that were "missed" when screening using the artificial culture condition. Sets of conditional anticancer compounds spanned phases of clinical development and included non-oncology drugs were assessed. […] We also traced conditional phenotypes for several chemotherapeutics to availability of HPLM-specific metabolites and confirmed others for compounds whose reported targets are encoded by nonessential genes. Our findings establish generalizable strategies for exploiting conditional lethality in HPLM to reveal therapeutic candidates and mechanisms of action in cancer cells.
Described herein are the results of each viability screens against three cell lines: NOMO1 (an acute myeloid leukemia cell line); P12-Ichikawa (a T-cell acute lymphoblastic leukemia); and SEM (a B-cell ALL). Each assay was screened using 3 different cell culture media: homemade human plasma-Like medium with 10% dialyzed fetal bovine serum (HPLM+ds); RPMI1640 with 10% untreated FBS and 5mM glucose (RPMI+s); and RPMI1640 with 10% dialyzed fetal bovine serum and 5 mM glucose (RPMI+ds).
PROTOCOL TABLE (as described by Inglese J, Shamu CE and Guy RK. 2007)
SEQUENCE No. (e.g., 1, 2, 3, etc.); […] (e.g., Cells, Incubation, Reagent, etc.); VALUE and DESCRIPTION.
1; Cells; 5 uL; white, solid bottom 1536-well Greiner assay plate.
2; Compounds; 23 nL; Kalypsis pin tool (Wako USA) equipped with a 1536-well pin head to transfer to the assay plates.
3; Incubation; 48 hours; 37C incubation.
4; Reagent; 3 uL; CellTiter Glo (Promega).
5; Incubation; 5 min, room temperature
6; Detection; Luminescence, Viewlux PerkinElmer.
NOTES (numbers refer to Sequence numbers above)
1. Briefly, 5 ul of cell reagent was dispensed using a Multidrop Combi Dispenser. The NOMO1 and SEM cells were plated at 500 cells/well and the P12-Ichikawa line at 1000 cells/well.
2. After seeding the cells, 23 nL of MIPE 4.1 library compounds (in DMSO) were added to each plate using a Kalypsys 1536 Pintool dispenser. Bortezomib at final concentration of […] and DMSO were added to each plate as positive and negative controls respectively. For each screen, MIPE 4.1 compounds were added over an eleven-point concentration range […] in 3-fold dilutions.
3. Each plate was covered with a stainless steel gasketed lid to prevent evaporation and incubated for 48 hour at 37C, 95% relative humidity, and 5% CO2.
4-5. Three microliter CellTilter-GloTM luminescent substrate mix (Promega) reagent was added to the assay plate and incubated at room temperature for 5 min.
6. The luminescence signal was measured using a ViewLux (PerkinElmer) multiplate reader with a 2 second exposure time per plate. Data for each compound were normalized as percent viability such that measurements for DMSO and the empty well controls in each plate were defined as 100% and 0%, respectively.
Potency is the fitted concentration of half-maximal effect.

Row | Compound | viability [%] | Potency
1 | C[C@]12COC(=O)C[C@@H]1CC[C@@H]1[C@H]2CC[C@@]2(C)[C@H]1CC[C@]2(C)O | 82.9 | –
2 | C[C@]12CC[C@H](O)CC1=CC[C@H]1[C@H]3CCC(=O)[C@@]3(C)CC[C@@H]12 | 83.7 | –
3 | CC(C)N(CCNC(=O)CN1CCCC1=O)C(C)C | 100 | –
4 | CC(C)[C@]12O[C@@H]1[C@@H]1O[C@]13[C@]1(O[C@H]1C[C@@H]1C4=C(CC[C@@]13C)C(=O)OC4)[C@H]2O | – | 1.2 nM (active)
5 | CNCC(O)c1ccc(O)cc1 (stereo not given) | 106 | –
6 | Cc1sc2c(c1C)C(c1ccc(Cl)cc1)=N[C@@H](CC(=O)OC(C)(C)C)c1nnc(C)n1-2 | – | 418 nM (active)
7 | C=C[C@@H]1CN2CCC1C[C@@H]2[C@@H](O)c1ccnc2ccccc12 (stereo not given in full) | 94.5 | –
8 | CCCC(C)(COC(N)=O)COC(=O)NC(C)C (stereo not given) | 108 | –
9 | COc1ccc(CC2NCCc3cc(OC)c(OC)cc32)cc1OC (stereo not given) | 101 | –
10 | N=c1c2c(-c3ccccc3)c(-c3ccccc3)n(Cc3ccccc3)c2ncn1C1CCC(O)CC1 (stereo not given) | – | 16600 nM (active)
11 | O=C(O)c1nn(Cc2ccc(Cl)cc2Cl)c2ccccc12 | 82.9 | –
12 | O=C(O)CNC(=O)c1c(O)c2ccccc2n(Cc2ccccc2)c1=O | 100 | –
13 | CC1=NN=C(c2ccc(N)cc2)c2cc3c(cc2C1)OCO3 | 89.2 | –
14 | C[C@@H]1[C@@H](CC(C[C@H]2O[C@@H]3O[C@]4(C)CC[C@@H]5[C@H](C)CC[C@@H]([C@H]2C)[C@@]35OO4)C[S+](=O)([O-])c2ccc(COC(=O)N(C)C)cc2)O[C@@H]2O[C@]3(C)CC[C@H]4[C@H](C)CC[C@@H]1[C@@]24OO3 (stereo not given in full) | – | 418 nM (active)
15 | Oc1ccc2c3c1O[C@H]1c4[nH]c5c(c4C[C@@]4(O)[C@@H](C2)N(CC2CC2)CC[C@]314)C[C@@]1(O)[C@H]2Cc3ccc(O)c4c3[C@@]1(CCN2CC1CC1)[C@H]5O4 | 108 | –
16 | COc1ccc2c(c1OC)CN1CCc3cc4c(cc3C1C2)OCO4 (stereo not given) | – | 1480 nM (active)
17 | COc1cc(OC)c(OC)cc1C=O | 78.7 | –
18 | CC[C@@H]1[C@@H](C)O[C@@](O)([C@@H](C)[C@H](O)[C@H](C)[C@H]2OC(=O)C=CC=C[C@@H](C)[C@@H]([C@@H](C)[C@@H](O)[C@H](C)[C@@]3(O)C[C@H](O[C@H]4C[C@H](O)[C@H](O)[C@H](C)O4)[C@H](CC)[C@@H](C)O3)OC(=O)C=CC=C[C@@H]2C)C[C@H]1O[C@H]1C[C@H](O)[C@H](O)[C@H](C)O1 | – | 2960 nM (active)
19 | CC[C@H]1C=CC=CC[C@@H](C)[C@H](O)[C@@](C)(O)C(=O)[C@@H](C)[C@H](O)[C@@H](C)C(=O)[C@@H](C)[C@H](O)[C@@H](C)C=CC(=O)O[C@@H]2[C@@H](C)[C@H](CC1)O[C@]1(CC[C@H](C)[C@H](C[C@@H](C)O)O1)[C@H]2C | – | 2640 nM (active)
20 | CC1=C(O)C(=O)C=C2C1=CC=C1[C@@]2(C)CC[C@@]2(C)[C@@H]3C[C@](C)(C(=O)O)CC[C@]3(C)CC[C@]12C | – | 2960 nM (active)

Row | Compound | viability [%] | Potency
21 | CC(C)(O)C=CC(=O)[C@](C)(O)[C@H]1[C@H](O)C[C@]2(C)[C@@H]3CC=C4[C@@H](C=C(O)C(=O)C4(C)C)[C@]3(C)C(=O)C[C@@]12C | – | 209 nM (active)
22 | COC[C@H]1OC(=O)c2coc3c2[C@@]1(C)C1=C(C3=O)[C@@H]2CC[C@H](O)[C@@]2(C)C[C@@H]1OC(C)=O | – | 13200 nM (active)
23 | NC1=NC(=O)N2CC12 (stereo not given) | – | 4180 nM (active)
24 | CN1CCN(C(=O)O[C@H]2c3nccnc3C(=O)N2c2ccc(Cl)cn2)CC1 | 94.8 | –
25 | NCC1(CC(=O)O)CCCCC1 | 81.8 | –
26 | N[C@@H](Cc1ccc(N(CCCl)CCCl)cc1)C(=O)O | – | 7430 nM (active)
27 | COC[C@H]1OC(=O)c2coc3c2[C@@]1(C)C1=C(C3=O)C2CCC(=O)[C@@]2(C)C[C@H]1OC(C)=O (stereo not given in full) | 102 | –
28 | O=C1CC[C@@]2(O)[C@H]3Cc4ccc(O)c5c4[C@@]2(CCN3CC2CC2)[C@H]1O5 | – | 9350 nM (active)
29 | CC(C)C[C@H](CN)CC(=O)O | 97.5 | –
30 | c1ccc2c(CN3CCNCC3)cccc2c1 | 80.8 | –
31 | CC(O)=C(C#N)C(=O)Nc1cc(Br)ccc1Br | 91.7 | –
32 | CN(C)[C@@H]1C(=O)C(C(N)=O)=C(O)[C@@]2(O)C(=O)C3=C(O)c4c(O)cccc4[C@@](C)(O)[C@H]3C[C@@H]12 | 105 | –
33 | COc1ccc(C(CN(C)C)C2(O)CCCCC2)cc1 (stereo not given) | 98.3 | –
34 | CC(=CCCC1=CCC(C2=CC(=O)OC2O)OC1O)CCC1=C(C)CCCC1(C)C (stereo not given) | 97.9 | –
35 | C#CCN(C)[C@H](C)Cc1ccccc1 | 82.2 | –
36 | C[C@]12CC[C@@H]3c4ccc(OC(=O)N(CCCl)CCCl)cc4CC[C@H]3[C@@H]1CC[C@@H]2OP(=O)(O)O | – | 18700 nM (active)
37 | CCN1C[C@]2(OC(=O)c3ccccc3NC(C)=O)CC[C@H](OC)[C@@]34[C@H]5CC6[C@@H](OC)C[C@](O)(C(C[C@@H]23)[C@@H]14)[C@@]5(O)[C@@H]6OC | 104 | –
38 | C[C@@H]1O[C@@H](O[C@@H]2C=C3CC[C@@H]4[C@@H](CC[C@]5(C)[C@H](c6ccc(=O)oc6)CC[C@@]45O)[C@@]3(C)CC2)[C@H](O)[C@H](O)[C@H]1O | – | 33.2 nM (active)
39 | CC(NC(C)(C)C)C(=O)c1cccc(Cl)c1 (stereo not given) | – | 5900 nM (active)
40 | COc1cc(C(=O)N2CC[C@@H](O)[C@@H](N)C2)cc2nc(-c3cc4ccccc4n3CC3CC3)n(C)c12 | – | 234 nM (active)
